# Experimental data reported in PubChem BioAssay (NCATS).
# Inconclusive results are not listed. Entries that show only a call come without a potency. Active and inactive are the calls of the source. Unless noted, calls come from the whole dose curve; as a rule, active = well fitted curve in the direction sought with a large enough effect; inconclusive = small, poorly fitted or top-dose-only effect, or another doubt; inactive = no such curve, though single readings can be large; an effect the other way counts as inactive or inconclusive.
# Assays:
# [1] = P-glycoprotein substrates identified in KB-8-5-11 adenocarcinoma cell line, qHTS therapeutic library screen (AID 1346987); settings: KB-8-5-11 (P-gp overexpressing) viability, CellTiter-Glo, 72 h; series mostly up to 44.5 µM; note: nearly all actives have a fitted effect of over 65% in size; note: potency is the fitted concentration of half-maximal effect
# Procedure, shortened: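 Steps: plate 500 KB-8-5-11 cells/well in DMEM + 10% FCS (colchicine removed); pin compounds in dose-response; incubate 72 h, 37 degree C, 5% CO2; add CellTiter-Glo, 5 min; read luminescence.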
# [2] = test system: Zika virus NS2B-NS3 protease (unlinked complex); test: Primary screen GU Rhodamine qHTS for Zika virus inhibitors: Unlinked NS2B-NS3 protease assay (AID 1347159); settings: Recombinant ZIKV NS2B-NS3 protease, Rhodamine110 substrate fluorescence; series mostly up to 107 µM; note: nearly all actives have a fitted effect of over 60% in size
# Procedure, shortened: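 Noncovalent NS2B hydrophilic domain/NS3 protease complex (25 nM final) in 10 mM Tris-HCl pH 8.0, 0.01% Tween 20, preincubated 15 min with compounds (up to 114 microM), then 1.5 microM Rhodamine110 substrate. Fluorescence change over 15 min fitted to 4-parameter Hill.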
# [3] = target: Cytochrome P450 2D6 (Homo sapiens) (UniProt P10635); test: Cytochrome P450 family 2 subfamily D member 6 (CYP2D6) small molecule antagonists: luciferase biochemical (cell-free) qHTS assay (AID 1645840; active = well fitted curve in the direction sought with a large enough effect in the repeat runs; an effect the other way counts as inactive or inconclusive; note: nearly all actives have a fitted effect of over 55% in size; note: potency is the fitted concentration of half-maximal effect); settings: P450-Glo CYP2D6 enzyme, luciferin luminescence, 1 h; series mostly up to 57.4 µM
# Procedure, shortened: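 P450-Glo luminescent screen: recombinant CYP2D6 enzyme–proluciferin substrate mix preincubated with compound 10 min at room temperature, then NADPH regeneration added for 1 h at room temperature. Detection reagent added for 20 min; luciferin light read as relative luminescence units.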
# CAOV3 = test: Primary qHTS to identify gynecologic anti-cancer compounds using libraries of approved drugs and bioactive compounds (AID 1345084); settings: Gynecologic cancer cell panel viability, ATPlite luminescence, 48 h; series mostly up to 57.5 µM; note: nearly all actives have a fitted effect of over 55% in size; note: potency is the fitted concentration of half-maximal effect
# Procedure, shortened: (§1)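 Five-concentration response, 48 h; readout is ATP-driven luciferase luminescence.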
# SKOV3 = test: as above; settings: Gynecologic cancer cell panel viability, ATPlite luminescence, 48 h; series mostly up to 57.5 µM
# Procedure, shortened: as §1
# PA-1 = test: as above; settings: Gynecologic cancer cell panel viability, ATPlite luminescence, 48 h; series mostly up to 57.5 µM
# Procedure, shortened: as §1
# [4] = target: Cytochrome P450 2C9 (Homo sapiens) (UniProt P11712); test: Cytochrome P450 family 2 subfamily C member 9 (CYP2C9) small molecule antagonists: luciferase biochemical (cell-free) qHTS assay (AID 1645842; active = well fitted curve in the direction sought with a large enough effect in the repeat runs; an effect the other way counts as inactive or inconclusive; note: potency is the fitted concentration of half-maximal effect; nearly all actives have a fitted effect of over 55% in size); settings: P450-Glo CYP2C9 enzyme assay, luciferin luminescence; series mostly up to 57.4 µM
# Procedure, shortened: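 Luminescence, after 20 min with luciferin detection reagent, reflected CYP2C9 turnover during a 1 h NADPH-driven reaction at 37C. Enzyme-substrate mix contained 0.4% bovine serum albumin and was preincubated with compound 10 min at room temperature.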
# NIH3T3 = test: Cytotoxic Profiling of Annotated Libraries Using Quantitative High-Throughput Screening (AID 1296008); settings: Five cell lines viability, CellTiter-Glo ATP luminescence, 48-72 h; max response: stronger effect = lower value; note: nearly all actives have a fitted effect of over 60% in size; note: potency is the fitted concentration of half-maximal effect
# Procedure, shortened: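 Cells exposed to compounds for 48 or 72 hr at 37 degrees Celsius. Viability read as ATP-coupled luminescence with CellTiter-Glo after 10 min at room temperature.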
# [5] = qHTS to identify inhibitors of the type 1 interferon - major histocompatibility complex class I in skeletal muscle: primary screen against the NCATS Mechanism Interrogation Plate v5.0 (MIPE) Libary (AID 1347411); settings: iHSKM cells + IFN-b, HiBiT-tagged MHC-I luminescence, 24 h; series mostly up to 45.8 µM; note: nearly all actives have a fitted effect of over 65% in size; note: potency is the fitted concentration of half-maximal effect
# Procedure, shortened: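 Luminescence from HiBiT-tagged endogenous HLA-B*08:01 served as the MHC class I read-out. CRISPR-engineered C25cl48 human myoblasts received 4.0 ng/ml IFN-beta plus compound for 24 hrs, with an 11-point, 1:3 series topping at 46 uM final.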
# [6] = target: Catechol O-methyltransferase (Homo sapiens) (UniProt P21964); test: Confirmatory Screen for Target Class Profiling of Small Molecule Inhibitors of Methyltransferases (AID 1745852); settings: MTase-Glo luminescence, SAH detection, recombinant enzyme; measured here: COMT max response; stronger effect = lower value
# [7] = target: Guanidinoacetate N-methyltransferase (Homo sapiens) (UniProt Q14353); test: as above; settings: MTase-Glo luminescence, SAH detection, recombinant enzyme; activity change, negative = inhibition: at 57.3 µM (top of the series) unless noted; series mostly up to 57.3 µM
# [8] = target: Nicotinamide N-methyltransferase (Homo sapiens) (UniProt P40261); test: as above; settings: MTase-Glo luminescence, SAH detection, recombinant enzyme; measured here: NNMT max response; stronger effect = lower value
# [9] = target: Phenylethanolamine N-methyltransferase (Homo sapiens) (UniProt P11086); test: as above; settings: MTase-Glo luminescence, SAH detection, recombinant enzyme; measured here: PNMT max response; stronger effect = lower value
# [10] = qHTS assay to identify inhibitors of the type 1 interferon - major histocompatibility complex class I in skeletal muscle: Counter screen cell viability and HiBit confirmation (AID 1347412); settings: iHSKM muscle cells + IFN-b, HiBiT or CellTiter-Glo, 24 h; note: potency is the fitted concentration of half-maximal effect; nearly all actives have a fitted effect of over 60% in size
# Procedure, shortened: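 Luminescence read-out: Nano-Glo HiBiT lytic signal from C-terminally HiBiT-tagged HLA-B in CRISPR-edited human myoblasts, plus CellTiter Glo ATP as viability counter screen. IFN-beta 4.0 ng/ml; 24 hrs treatment at 37 C, 5% CO2.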
# [11] = Drug repurposing screens with cells derived from glioblastoma tumor samples (AID 1345199); settings: GBM patient neurospheres viability, ATP luminescence, 48 h; at 91.6 µM (top of the series); tumour line D; note: nearly all actives have a fitted effect of over 40% in size
# Procedure, shortened: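 Four patient lines of CD133+ GBM neurospheres were screened at several concentrations; hits were retested in those lines plus three slower-growing GBM lines, using 48-hour treatment and ATP-based viability.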
# Cytochrome P450 2D6 (Homo sapiens), sequence (P10635 whole entry, looked up): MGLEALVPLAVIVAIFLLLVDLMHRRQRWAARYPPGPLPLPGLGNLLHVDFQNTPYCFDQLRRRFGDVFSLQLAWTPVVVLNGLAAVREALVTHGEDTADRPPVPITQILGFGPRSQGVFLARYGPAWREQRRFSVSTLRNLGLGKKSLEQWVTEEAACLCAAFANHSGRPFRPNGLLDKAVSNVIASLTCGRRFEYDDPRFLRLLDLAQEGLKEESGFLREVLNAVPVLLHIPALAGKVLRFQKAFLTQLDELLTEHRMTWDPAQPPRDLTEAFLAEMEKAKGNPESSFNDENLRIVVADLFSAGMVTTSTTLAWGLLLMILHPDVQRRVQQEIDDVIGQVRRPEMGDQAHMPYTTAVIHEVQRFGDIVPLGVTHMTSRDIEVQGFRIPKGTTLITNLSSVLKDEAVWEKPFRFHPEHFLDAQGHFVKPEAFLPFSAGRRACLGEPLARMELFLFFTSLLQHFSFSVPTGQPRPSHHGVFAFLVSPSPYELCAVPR
# Cytochrome P450 2C9 (Homo sapiens), sequence (P11712 whole entry, looked up): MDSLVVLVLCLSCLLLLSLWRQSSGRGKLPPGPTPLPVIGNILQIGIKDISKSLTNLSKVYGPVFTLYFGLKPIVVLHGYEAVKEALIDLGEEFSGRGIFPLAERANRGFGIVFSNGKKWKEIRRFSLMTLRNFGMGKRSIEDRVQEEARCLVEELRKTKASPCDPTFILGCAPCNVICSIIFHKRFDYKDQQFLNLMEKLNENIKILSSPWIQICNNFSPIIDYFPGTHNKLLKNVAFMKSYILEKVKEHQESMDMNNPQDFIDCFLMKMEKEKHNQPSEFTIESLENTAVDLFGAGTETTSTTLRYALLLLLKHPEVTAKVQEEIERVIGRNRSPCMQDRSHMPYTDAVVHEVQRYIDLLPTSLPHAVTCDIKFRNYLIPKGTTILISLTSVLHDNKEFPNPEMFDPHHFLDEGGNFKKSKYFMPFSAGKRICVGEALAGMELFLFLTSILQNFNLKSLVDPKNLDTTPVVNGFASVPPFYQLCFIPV
# Nicotinamide N-methyltransferase (Homo sapiens), sequence (P40261 whole entry, looked up): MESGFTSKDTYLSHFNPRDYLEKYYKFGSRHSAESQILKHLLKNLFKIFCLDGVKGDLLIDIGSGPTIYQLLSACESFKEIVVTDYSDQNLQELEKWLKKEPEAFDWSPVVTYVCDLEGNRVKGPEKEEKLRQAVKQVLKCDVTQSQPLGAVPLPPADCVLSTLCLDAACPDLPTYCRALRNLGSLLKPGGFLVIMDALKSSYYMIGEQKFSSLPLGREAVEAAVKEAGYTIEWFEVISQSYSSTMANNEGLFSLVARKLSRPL
# Phenylethanolamine N-methyltransferase (Homo sapiens), sequence (P11086 whole entry, looked up): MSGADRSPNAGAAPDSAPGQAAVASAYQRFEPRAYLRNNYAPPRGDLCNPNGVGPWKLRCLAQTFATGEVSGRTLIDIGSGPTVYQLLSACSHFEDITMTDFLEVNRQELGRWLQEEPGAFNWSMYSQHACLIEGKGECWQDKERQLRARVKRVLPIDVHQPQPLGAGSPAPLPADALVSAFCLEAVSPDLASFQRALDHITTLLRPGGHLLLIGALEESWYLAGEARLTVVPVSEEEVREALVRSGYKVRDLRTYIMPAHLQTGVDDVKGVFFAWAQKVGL
# Catechol O-methyltransferase (Homo sapiens), sequence (P21964 whole entry, looked up): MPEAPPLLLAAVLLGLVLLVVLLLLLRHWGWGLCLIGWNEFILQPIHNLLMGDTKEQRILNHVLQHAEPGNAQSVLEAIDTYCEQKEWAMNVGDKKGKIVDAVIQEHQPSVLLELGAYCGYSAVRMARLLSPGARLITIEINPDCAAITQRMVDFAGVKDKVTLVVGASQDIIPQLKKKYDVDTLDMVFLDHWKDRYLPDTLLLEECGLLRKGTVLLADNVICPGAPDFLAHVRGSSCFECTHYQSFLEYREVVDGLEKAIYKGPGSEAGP
smiles,measurement,setting,value
c1ccc(-c2cnc(Nc3ccc(OCCN4CCCC4)cc3)s2)cc1,Potency,[1],16.4 µM (active)
same,Potency,[2],inactive
same,Potency,[3],10.7 µM (active)
same,Potency,CAOV3,inactive
same,Potency,SKOV3,35.5 µM (active)
Cc1nc(C)c2c(n1)N(Cc1ccc(-c3ccccc3-c3nn[nH]n3)cc1)C(=O)CC2,Potency,[2],inactive
same,Potency,[3],inactive
same,Potency,CAOV3,inactive
same,Potency,PA-1,inactive
same,Potency,SKOV3,inactive
Cc1nnsc1C(=O)Nc1ccc(-n2nc(C(F)(F)F)cc2C(F)(F)F)cc1,Potency,[3],10.7 µM (active)
same,Potency,[4],15.1 µM (active)
same,Potency,CAOV3,inactive
same,Potency,PA-1,inactive
same,Potency,SKOV3,inactive
C[C@@H](O[C@H]1OCCN(Cc2n[nH]nc2CN(C)C)[C@H]1c1ccc(F)cc1)c1cc(C(F)(F)F)cc(C(F)(F)F)c1,Potency,[2],inactive
same,Potency,[3],15.1 µM (active)
same,Potency,[4],15.1 µM (active)
same,Potency,CAOV3,inactive
same,Potency,PA-1,inactive
same,Potency,SKOV3,inactive
Cc1cc(C)c(-c2csc(NC(=O)c3ccccc3)n2)c(C)c1,Potency,NIH3T3,8.2 µM (active)
same,Potency,SKOV3,25.1 µM (active)
CCS(=O)(=O)N(Cc1cccnc1)c1cccc(-c2ccc(C#N)cc2)c1,Potency,[2],inactive
same,Potency,[4],9.52 µM (active)
same,max response,NIH3T3,-19.5% (inactive)
same,Potency,PA-1,inactive
N#C[C@@H]1C[C@@H]2C[C@@H]2N1C(=O)[C@@H](N)C12CC3CC(CC(O)(C3)C1)C2,Potency,[2],inactive
same,Potency,[5],inactive
same,Potency,CAOV3,inactive
same,Potency,PA-1,inactive
same,Potency,SKOV3,inactive
CCCCC(=O)N(Cc1ccc(-c2ccccc2-c2nn[nH]n2)cc1)C(C(=O)O)C(C)C (stereo unspecified),Potency,[2],inactive
same,Potency,CAOV3,inactive
same,Potency,PA-1,inactive
CCN(CC)Cc1cccc(/C=C/c2nc3ccc(F)cc3c(=O)n2-c2ccccc2Cl)n1,Potency,CAOV3,inactive
same,Potency,SKOV3,20 µM (active)
COc1cc(N2CCN(C(C)=O)CC2)ccc1Nc1ncc(Cl)c(Nc2ccc(N3CCN(C(C)=O)CC3)cc2OC)n1,Potency,[1],20.6 µM (active)
same,Potency,NIH3T3,4.11 µM (active)
Nc1nc(NCC2CCC(CNS(=O)(=O)c3cccc4ccccc34)CC2)nc2ccccc12 (stereo unspecified),Potency,[2],inactive
same,Potency,[3],3.38 µM (active)
same,Potency,[4],4.77 µM (active)
same,activity,[6],-12.1%
same,"activity change, negative = inhibition",[7],-4.41%
same,activity,[8],-26.1%
same,activity,[9],-28.4%
same,Potency,NIH3T3,20.6 µM (active)
same,Potency,PA-1,inactive
CN(C)C(=O)c1cc2cnc(Nc3ccc(N4CCNCC4)cn3)nc2n1C1CCCC1,Potency,[1],inactive
same,Potency,[2],inactive
same,Potency,[5],inactive
same,Potency,[3],inactive
same,Potency,CAOV3,inactive
same,Potency,SKOV3,inactive
COCCNCc1ccc(-c2cc3nccc(Oc4ccc(NC(=S)NC(=O)Cc5ccc(F)cc5)cc4F)c3s2)nc1,Potency,[2],inactive
same,Potency,[5],8.29 µM (active)
same,Potency,NIH3T3,6.51 µM (active)
same,Potency,PA-1,31.6 µM (active)
same,Potency,[10]; HiBiT,12.5 µM (active)
same,Potency,[10]; Viability,11.1 µM (active)
CC1(C)SC2C(NC(=O)[C@H](C(=O)O)c3ccsc3)C(=O)N2C1C(=O)O (stereo partly specified),Potency,CAOV3,inactive
same,Potency,PA-1,inactive
C=CC(=O)N1CCN(C(=O)c2cc(-c3cc(Cl)ccc3Cl)c(Cl)cc2OC)CC1,Potency,[2],inactive
same,Potency,[3],19 µM (active)
same,activity,[6],-10.7%
same,"activity change, negative = inhibition",[7],-11.4%
same,activity,[8],-31.6%
same,activity,[9],-2.64%
same,max response,NIH3T3,-20.9% (inactive)
same,Potency,PA-1,inactive
Nc1ccc(N)c([N+](=O)[O-])c1,"activity, negative = cell killing",[11],-23.5% (inactive)
